According to paper PMC7862700, “An all-to-all approach to the identification of sequence-specific readers for epigenetic DNA modifications on cytosine”:

Columns and labels:
Experiment in all cases: DAPPL (digital affinity profiling via proximity ligation, sequencing); 10 mM Tris-HCl pH 7.5, 50 mM NaCl, 1 mM DTT, 4% glycerol, room temperature, 30 min; GST-TFs on glutathione beads, 16-mer random dsDNA library, 0.1% formaldehyde crosslink after washing; high values mean tight binding
FLI1 = target: T1, FLI1 (Homo sapiens, UniProt Q01543 1-452); conditions: protein: recombinant; tags: N-terminal GST; dsDNA, one strand shown
T1 sequence: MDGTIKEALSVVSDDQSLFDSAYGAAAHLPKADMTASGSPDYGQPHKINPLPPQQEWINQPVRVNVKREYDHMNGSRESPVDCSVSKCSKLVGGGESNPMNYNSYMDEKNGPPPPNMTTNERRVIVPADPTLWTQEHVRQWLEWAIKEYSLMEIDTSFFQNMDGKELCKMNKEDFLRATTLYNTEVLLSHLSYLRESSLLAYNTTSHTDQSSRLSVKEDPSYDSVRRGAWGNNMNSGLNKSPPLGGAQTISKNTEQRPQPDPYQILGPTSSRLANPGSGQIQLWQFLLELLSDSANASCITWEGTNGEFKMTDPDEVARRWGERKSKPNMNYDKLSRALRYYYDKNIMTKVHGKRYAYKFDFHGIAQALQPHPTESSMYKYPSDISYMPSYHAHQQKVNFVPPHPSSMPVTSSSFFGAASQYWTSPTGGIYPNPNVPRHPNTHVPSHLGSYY
Method in brief: (§1)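 Human transcription factors carrying a GST fusion were produced in yeast, bound to glutathione beads, tagged with DNA barcodes and pooled together with a tag-only sample. Each pool was held with 200 nmole of a random double-stranded 16-mer DNA library in Tris/NaCl/DTT/glycerol buffer for 30 min at room temperature, then washed, crosslinked in 0.1% formaldehyde, proximity-ligated with BsaI/T4 ligase (1 h, 37 °C), PCR-amplified and sequenced on an Illumina NextSeq500. Binding signal is the read frequency of each hexamer for a given factor divided by its frequency in the tag-only sample.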

ELK1 = target: T2, ELK1 (Homo sapiens, UniProt P19419 1-428); conditions: protein: recombinant; tags: N-terminal GST; dsDNA, one strand shown
T2 sequence: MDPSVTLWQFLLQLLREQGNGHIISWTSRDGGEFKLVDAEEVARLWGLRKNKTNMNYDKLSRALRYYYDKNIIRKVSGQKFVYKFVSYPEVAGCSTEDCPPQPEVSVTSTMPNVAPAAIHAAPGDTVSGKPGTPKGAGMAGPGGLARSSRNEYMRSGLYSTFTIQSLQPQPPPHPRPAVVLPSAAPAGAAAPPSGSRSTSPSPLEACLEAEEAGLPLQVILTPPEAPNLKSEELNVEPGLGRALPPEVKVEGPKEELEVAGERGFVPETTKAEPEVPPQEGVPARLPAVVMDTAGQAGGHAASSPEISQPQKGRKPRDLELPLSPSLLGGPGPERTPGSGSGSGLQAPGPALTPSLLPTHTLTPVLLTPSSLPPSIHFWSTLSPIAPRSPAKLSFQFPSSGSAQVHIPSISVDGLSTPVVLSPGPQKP
Method in brief: as §1

GABPA = target: T3, GABPA (Homo sapiens, UniProt Q06546 1-454); conditions: protein: recombinant; tags: N-terminal GST; dsDNA, one strand shown
T3 sequence: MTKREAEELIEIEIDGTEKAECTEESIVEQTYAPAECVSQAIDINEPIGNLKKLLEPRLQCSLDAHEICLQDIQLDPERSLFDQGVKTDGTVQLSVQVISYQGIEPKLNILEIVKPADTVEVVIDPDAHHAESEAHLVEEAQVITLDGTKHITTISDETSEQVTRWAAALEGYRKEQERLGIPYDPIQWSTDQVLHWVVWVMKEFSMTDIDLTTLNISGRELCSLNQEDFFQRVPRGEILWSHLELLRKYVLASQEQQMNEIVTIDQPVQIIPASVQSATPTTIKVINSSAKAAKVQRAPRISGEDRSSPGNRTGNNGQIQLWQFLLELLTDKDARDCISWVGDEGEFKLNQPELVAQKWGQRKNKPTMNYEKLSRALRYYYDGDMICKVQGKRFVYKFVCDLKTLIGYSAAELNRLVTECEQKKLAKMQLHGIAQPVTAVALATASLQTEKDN
Method in brief: as §1

ERG = target: T4, ERG (Homo sapiens, UniProt P11308 1-479); conditions: protein: recombinant; tags: N-terminal GST; dsDNA, one strand shown
T4 sequence: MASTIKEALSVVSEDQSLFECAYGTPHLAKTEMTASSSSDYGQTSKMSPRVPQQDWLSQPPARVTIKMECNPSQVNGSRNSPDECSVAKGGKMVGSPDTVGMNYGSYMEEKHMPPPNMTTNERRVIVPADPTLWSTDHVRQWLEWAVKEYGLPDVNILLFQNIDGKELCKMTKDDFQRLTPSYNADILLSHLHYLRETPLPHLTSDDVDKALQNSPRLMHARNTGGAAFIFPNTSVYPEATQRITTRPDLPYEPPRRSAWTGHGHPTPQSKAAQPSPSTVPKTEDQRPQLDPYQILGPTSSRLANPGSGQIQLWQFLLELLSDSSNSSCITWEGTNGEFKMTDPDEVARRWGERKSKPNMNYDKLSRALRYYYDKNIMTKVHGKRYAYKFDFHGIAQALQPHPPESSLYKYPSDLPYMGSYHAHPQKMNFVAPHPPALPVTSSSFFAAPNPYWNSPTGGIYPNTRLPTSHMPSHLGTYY
Method in brief: as §1

ELF1 = ELF1 (Homo sapiens, UniProt P32519 1-619); conditions: protein: recombinant; tags: N-terminal GST; dsDNA, one strand shown
Method in brief: as §1

EHF = target: T5, EHF (Homo sapiens, UniProt Q9NZC4 1-300); conditions: protein: recombinant; tags: N-terminal GST; dsDNA, one strand shown
T5 sequence: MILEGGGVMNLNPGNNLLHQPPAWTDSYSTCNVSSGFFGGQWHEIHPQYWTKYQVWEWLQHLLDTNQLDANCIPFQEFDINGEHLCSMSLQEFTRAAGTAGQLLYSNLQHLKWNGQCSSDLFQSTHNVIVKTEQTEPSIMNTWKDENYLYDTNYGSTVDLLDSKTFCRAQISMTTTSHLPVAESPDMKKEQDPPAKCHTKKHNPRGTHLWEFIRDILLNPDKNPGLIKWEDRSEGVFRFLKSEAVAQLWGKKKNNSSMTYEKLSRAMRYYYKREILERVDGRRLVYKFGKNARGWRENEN
Method in brief: as §1

SPI1 = SPI1 (Homo sapiens, UniProt P17947 1-270); conditions: protein: recombinant; tags: N-terminal GST; dsDNA, one strand shown
Method in brief: as §1

SPIB = SPIB (Homo sapiens, UniProt Q01892 1-262); conditions: protein: recombinant; tags: N-terminal GST; dsDNA, one strand shown
Method in brief: as §1

ELK3 = target: T6, ELK3 (Homo sapiens, UniProt P41970 1-407); conditions: protein: recombinant; tags: N-terminal GST; dsDNA, one strand shown
T6 sequence: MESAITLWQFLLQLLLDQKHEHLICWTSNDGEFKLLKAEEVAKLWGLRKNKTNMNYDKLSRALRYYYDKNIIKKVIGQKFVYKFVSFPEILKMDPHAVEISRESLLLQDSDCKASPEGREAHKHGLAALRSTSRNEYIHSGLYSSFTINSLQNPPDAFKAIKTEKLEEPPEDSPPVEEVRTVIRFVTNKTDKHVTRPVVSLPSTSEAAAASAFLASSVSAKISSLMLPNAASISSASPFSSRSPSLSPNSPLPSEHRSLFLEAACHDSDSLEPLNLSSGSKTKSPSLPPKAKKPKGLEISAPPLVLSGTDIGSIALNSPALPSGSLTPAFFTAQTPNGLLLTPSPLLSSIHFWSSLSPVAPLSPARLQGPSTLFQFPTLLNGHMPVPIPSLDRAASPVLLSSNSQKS
Method in brief: as §1

FEV = target: T7, FEV (Homo sapiens, UniProt Q99581 1-238); conditions: protein: recombinant; tags: N-terminal GST; dsDNA, one strand shown
T7 sequence: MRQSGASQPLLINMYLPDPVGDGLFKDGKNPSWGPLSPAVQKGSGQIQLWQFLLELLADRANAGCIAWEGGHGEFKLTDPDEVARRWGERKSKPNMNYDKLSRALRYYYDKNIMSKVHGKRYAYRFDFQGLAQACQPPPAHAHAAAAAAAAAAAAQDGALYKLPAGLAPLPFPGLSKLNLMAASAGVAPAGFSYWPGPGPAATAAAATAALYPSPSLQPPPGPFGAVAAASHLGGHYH
Method in brief: as §1

ETV5 = ETV5 (Homo sapiens, UniProt P41161 1-510); conditions: protein: recombinant; tags: N-terminal GST; dsDNA, one strand shown
Method in brief: as §1

HSF1 = HSF1 (Homo sapiens, UniProt Q00613 1-529); conditions: protein: recombinant; tags: N-terminal GST; chain copies: 3; dsDNA, one strand shown
Method in brief: as §1

SPIC = target: T8, SPIC (Homo sapiens, UniProt Q8N5J4 1-248); conditions: protein: recombinant; tags: N-terminal GST; dsDNA, one strand shown
T8 sequence: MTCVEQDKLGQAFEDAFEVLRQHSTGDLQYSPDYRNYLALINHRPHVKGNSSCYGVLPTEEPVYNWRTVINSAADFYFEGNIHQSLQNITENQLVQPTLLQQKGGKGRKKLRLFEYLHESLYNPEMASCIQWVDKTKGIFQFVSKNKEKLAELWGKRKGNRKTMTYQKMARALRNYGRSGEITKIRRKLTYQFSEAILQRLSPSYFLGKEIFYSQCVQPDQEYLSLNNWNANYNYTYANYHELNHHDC
Method in brief: as §1

ELF4 = ELF4 (Homo sapiens, UniProt Q99607 1-663); conditions: protein: recombinant; tags: N-terminal GST; dsDNA, one strand shown
Method in brief: as §1

ELK4 = target: T9, ELK4 (Homo sapiens, UniProt P28324-2 1-405); conditions: protein: recombinant; tags: N-terminal GST; dsDNA, one strand shown
T9 sequence: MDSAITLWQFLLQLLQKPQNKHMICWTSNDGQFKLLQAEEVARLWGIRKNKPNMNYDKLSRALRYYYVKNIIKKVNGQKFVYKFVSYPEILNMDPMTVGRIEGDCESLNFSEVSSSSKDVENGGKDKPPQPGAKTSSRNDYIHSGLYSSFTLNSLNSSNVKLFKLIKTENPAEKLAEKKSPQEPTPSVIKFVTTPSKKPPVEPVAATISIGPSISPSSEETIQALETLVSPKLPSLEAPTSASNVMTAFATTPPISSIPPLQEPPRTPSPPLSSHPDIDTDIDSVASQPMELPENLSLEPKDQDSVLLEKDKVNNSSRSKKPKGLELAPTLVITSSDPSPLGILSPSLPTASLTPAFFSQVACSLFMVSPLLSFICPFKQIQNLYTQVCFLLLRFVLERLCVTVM
Method in brief: as §1

ETV2 = target: T10, ETV2 (Homo sapiens, UniProt O00321 1-342); conditions: protein: recombinant; tags: N-terminal GST; dsDNA, one strand shown
T10 sequence: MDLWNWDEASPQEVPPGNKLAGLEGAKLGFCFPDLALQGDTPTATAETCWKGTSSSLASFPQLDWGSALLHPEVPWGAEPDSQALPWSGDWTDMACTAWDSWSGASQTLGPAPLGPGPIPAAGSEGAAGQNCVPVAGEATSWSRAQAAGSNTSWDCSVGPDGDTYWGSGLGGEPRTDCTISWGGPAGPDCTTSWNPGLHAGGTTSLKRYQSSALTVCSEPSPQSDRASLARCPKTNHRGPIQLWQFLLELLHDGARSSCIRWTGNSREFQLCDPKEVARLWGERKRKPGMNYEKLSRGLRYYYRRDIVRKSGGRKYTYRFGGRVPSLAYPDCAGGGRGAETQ
Method in brief: as §1

ELF3 = target: T11, ELF3 (Homo sapiens, UniProt P78545 1-371); conditions: protein: recombinant; tags: N-terminal GST; dsDNA, one strand shown
T11 sequence: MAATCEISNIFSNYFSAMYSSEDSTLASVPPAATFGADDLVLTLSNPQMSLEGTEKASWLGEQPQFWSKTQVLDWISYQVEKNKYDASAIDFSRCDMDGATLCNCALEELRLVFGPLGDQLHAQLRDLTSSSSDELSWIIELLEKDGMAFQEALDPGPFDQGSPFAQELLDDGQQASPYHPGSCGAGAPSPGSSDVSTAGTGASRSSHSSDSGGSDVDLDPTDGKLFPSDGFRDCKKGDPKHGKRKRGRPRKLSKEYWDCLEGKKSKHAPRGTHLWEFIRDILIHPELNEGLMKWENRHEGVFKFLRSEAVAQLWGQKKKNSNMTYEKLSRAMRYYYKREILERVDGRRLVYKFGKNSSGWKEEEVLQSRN
Method in brief: as §1

CRX = CRX (Homo sapiens, UniProt O43186 1-299); conditions: protein: recombinant; tags: N-terminal GST; dsDNA, one strand shown
Method in brief: as §1

ETV1 = ETV1 (Homo sapiens, UniProt P50549 1-477); conditions: protein: recombinant; tags: N-terminal GST; dsDNA, one strand shown
Method in brief: as §1

Chain of ELF1 (P32519 whole entry): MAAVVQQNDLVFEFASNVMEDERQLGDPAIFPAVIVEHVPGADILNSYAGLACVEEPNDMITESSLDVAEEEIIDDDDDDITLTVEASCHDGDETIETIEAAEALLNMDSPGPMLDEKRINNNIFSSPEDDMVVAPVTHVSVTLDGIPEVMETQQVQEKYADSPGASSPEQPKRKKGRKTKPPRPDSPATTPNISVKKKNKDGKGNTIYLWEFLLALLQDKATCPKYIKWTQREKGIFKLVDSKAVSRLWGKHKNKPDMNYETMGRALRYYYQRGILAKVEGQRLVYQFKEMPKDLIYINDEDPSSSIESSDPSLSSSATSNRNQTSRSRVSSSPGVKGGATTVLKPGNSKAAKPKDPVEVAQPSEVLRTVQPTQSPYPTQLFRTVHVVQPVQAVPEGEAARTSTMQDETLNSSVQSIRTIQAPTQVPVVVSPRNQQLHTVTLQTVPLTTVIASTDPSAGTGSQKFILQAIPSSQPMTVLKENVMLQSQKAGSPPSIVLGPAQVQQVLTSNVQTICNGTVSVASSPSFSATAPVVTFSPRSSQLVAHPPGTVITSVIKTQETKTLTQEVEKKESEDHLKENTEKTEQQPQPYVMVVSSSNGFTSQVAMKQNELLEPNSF
Chain of CRX (O43186 whole entry): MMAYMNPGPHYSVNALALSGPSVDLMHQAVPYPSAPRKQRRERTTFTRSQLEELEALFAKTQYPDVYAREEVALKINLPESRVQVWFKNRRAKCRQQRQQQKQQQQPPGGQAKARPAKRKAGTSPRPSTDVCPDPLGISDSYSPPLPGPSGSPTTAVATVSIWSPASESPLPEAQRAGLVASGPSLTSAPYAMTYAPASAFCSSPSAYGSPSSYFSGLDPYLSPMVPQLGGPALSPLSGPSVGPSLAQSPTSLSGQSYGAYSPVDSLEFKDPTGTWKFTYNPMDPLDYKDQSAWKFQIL
Chain of HSF1 (Q00613 whole entry): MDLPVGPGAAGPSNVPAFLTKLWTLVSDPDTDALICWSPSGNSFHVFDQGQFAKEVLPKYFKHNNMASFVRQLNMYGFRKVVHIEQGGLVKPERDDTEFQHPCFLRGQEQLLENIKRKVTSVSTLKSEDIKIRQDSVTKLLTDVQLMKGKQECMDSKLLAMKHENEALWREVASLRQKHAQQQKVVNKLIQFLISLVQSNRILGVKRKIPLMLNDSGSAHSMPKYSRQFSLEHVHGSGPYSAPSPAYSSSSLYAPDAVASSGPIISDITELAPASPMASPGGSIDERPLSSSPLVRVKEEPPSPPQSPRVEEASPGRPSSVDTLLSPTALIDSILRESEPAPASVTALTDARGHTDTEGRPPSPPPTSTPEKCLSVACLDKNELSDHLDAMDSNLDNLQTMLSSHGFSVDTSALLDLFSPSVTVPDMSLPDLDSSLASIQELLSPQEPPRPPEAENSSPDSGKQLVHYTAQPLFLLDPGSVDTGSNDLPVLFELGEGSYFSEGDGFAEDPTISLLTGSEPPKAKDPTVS
Chain of ETV1 (P50549 whole entry): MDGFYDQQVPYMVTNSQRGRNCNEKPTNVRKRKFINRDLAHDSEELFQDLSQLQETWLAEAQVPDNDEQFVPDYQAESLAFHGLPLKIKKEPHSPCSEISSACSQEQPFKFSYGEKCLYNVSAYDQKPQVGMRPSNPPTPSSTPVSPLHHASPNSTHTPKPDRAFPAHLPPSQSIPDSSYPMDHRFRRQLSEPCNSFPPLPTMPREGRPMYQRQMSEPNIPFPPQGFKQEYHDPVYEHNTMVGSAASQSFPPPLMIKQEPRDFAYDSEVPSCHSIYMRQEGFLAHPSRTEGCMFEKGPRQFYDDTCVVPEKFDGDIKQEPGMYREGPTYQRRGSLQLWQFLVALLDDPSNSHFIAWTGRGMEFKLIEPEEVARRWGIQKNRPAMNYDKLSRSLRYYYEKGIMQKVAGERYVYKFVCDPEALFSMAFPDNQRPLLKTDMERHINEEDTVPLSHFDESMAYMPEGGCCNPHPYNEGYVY
Chain of ELF4 (Q99607 whole entry): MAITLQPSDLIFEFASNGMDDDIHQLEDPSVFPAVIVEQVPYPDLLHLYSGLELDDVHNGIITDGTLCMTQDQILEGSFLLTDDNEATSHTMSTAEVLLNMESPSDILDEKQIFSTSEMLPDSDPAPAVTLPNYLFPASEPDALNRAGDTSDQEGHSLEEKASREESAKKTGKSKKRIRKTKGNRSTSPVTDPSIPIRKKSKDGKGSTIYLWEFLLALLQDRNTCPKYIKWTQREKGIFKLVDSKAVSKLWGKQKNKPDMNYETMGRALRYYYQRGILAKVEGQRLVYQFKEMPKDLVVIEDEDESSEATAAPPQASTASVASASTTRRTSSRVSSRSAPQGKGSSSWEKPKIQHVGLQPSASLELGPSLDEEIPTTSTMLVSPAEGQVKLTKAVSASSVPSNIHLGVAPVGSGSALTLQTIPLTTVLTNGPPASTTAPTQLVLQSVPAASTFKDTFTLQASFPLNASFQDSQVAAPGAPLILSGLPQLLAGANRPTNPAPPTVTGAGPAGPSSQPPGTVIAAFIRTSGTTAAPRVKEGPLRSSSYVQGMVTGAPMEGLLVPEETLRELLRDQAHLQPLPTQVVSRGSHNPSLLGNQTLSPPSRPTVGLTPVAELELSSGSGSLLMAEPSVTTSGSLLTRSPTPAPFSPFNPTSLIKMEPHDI
Chain of ETV5 (P41161 whole entry): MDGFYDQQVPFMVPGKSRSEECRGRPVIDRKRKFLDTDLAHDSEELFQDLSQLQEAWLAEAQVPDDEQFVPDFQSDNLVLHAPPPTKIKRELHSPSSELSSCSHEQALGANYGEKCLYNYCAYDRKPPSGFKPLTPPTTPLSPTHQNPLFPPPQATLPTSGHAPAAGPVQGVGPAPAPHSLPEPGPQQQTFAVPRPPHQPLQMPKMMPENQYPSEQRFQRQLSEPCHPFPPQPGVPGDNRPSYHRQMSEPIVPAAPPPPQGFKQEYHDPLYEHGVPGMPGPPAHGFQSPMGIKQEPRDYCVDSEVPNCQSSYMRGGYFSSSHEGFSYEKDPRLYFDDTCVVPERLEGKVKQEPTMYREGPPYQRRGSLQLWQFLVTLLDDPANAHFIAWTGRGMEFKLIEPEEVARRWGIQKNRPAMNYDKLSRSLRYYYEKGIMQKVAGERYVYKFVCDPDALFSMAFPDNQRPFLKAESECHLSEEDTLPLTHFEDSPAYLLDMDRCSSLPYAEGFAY
Chain of SPIB (Q01892 whole entry): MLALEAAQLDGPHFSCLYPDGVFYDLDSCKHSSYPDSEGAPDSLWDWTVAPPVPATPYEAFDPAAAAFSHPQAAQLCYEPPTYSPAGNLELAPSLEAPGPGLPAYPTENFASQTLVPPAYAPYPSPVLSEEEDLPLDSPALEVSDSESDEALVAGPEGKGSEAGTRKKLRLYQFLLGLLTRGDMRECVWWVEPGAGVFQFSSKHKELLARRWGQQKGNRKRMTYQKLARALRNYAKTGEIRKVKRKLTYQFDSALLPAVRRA

## CTTTTT
FLI1
  binding signal: 1.22 fold enrichment (6-mer frequency, TF over GST control)
ELK1
  binding signal: 1.16 fold enrichment (6-mer frequency, TF over GST control)
GABPA
  binding signal: 1.32 fold enrichment (6-mer frequency, TF over GST control)
ERG
  binding signal: 1.25 fold enrichment (6-mer frequency, TF over GST control)
ELF1
  binding signal: 1.31 fold enrichment (6-mer frequency, TF over GST control)
EHF
  binding signal: 1.17 fold enrichment (6-mer frequency, TF over GST control)
SPI1
  binding signal: 1.88 fold enrichment (6-mer frequency, TF over GST control)
SPIB
  binding signal: 1.41 fold enrichment (6-mer frequency, TF over GST control)
ELK3
  binding signal: 1.37 fold enrichment (6-mer frequency, TF over GST control)
FEV
  binding signal: 1.35 fold enrichment (6-mer frequency, TF over GST control)
ETV5
  binding signal: 1.28 fold enrichment (6-mer frequency, TF over GST control)
HSF1
  binding signal: 1.23 fold enrichment (6-mer frequency, TF over GST control)
SPIC
  binding signal: 1.34 fold enrichment (6-mer frequency, TF over GST control)
ELF4
  binding signal: 1.43 fold enrichment (6-mer frequency, TF over GST control)
ELK4
  binding signal: 1.24 fold enrichment (6-mer frequency, TF over GST control)
ETV2
  binding signal: 1.28 fold enrichment (6-mer frequency, TF over GST control)
ELF3
  binding signal: 1.58 fold enrichment (6-mer frequency, TF over GST control)
CRX
  binding signal: 1.25 fold enrichment (6-mer frequency, TF over GST control)
ETV1
  binding signal: 1.32 fold enrichment (6-mer frequency, TF over GST control)
